# Assay results taken from PubChem BioAssay (NCATS).
# Records with an inconclusive call do not appear. Entries that show only a call come without a potency. Calls of active or inactive are those of the source. Calls come from the whole dose curve; as a rule, active = well fitted inhibition curve with a large enough effect; inconclusive = small, poorly fitted or top-dose-only effect; inactive = no such curve, though single readings can be large or run the other way.
# Assay: qHTS assay for measurement of the activity of small molecule inhibitors on Zika virus induced Caspase-3 activity in human iPSC derived neural progenitor cells (hNPCs) (AID 1224857); note: nearly all actives have a fitted effect of over 65% in size
# Settings: hNPCs ZIKV-induced caspase-3/7, Caspase-Glo luminescence, 6 h; series mostly up to 45.7 µM
# In short: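 Caspase-3/7 induction by a 6-hour ZIKV infection was quantified with a luminescent Caspase-Glo 3/7 reagent incubated 30 minutes at room temperature. Compounds were preincubated with hNPCs for 1 hour; inhibition was calculated against uninfected and infected control wells.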
row,SMILES,Potency
1,Cc1cn([C@H]2C[C@H](N=[N+]=[N-])[C@@H](CO)O2)c(=O)[nH]c1=O,inactive
2,CC(C(=O)O)c1cccc(C(=O)c2ccccc2)c1 (centres undefined),inactive
3,COc1cc2nc(N3CCN(C(=O)c4ccco4)CC3)nc(N)c2cc1OC,inactive
4,COc1cc2nc(N3CCN(C(=O)C4COc5ccccc5O4)CC3)nc(N)c2cc1OC (centres undefined),inactive
5,Nc1nnc(-c2cccc(Cl)c2Cl)c(N)n1,inactive
6,CN1CCN(CCCN2c3ccccc3Sc3ccc(Cl)cc32)CC1,inactive
7,C[C@H]1c2cccc(O)c2C(O)=C2C(=O)[C@]3(O)C(O)=C(C(N)=O)C(=O)[C@@H](N(C)C)[C@@H]3[C@@H](O)[C@@H]21,inactive
8,NC12CC3CC(CC(C3)C1)C2,inactive
9,CC1(C)O[C@H]2CC(=O)OC[C@]23[C@H]2CC[C@@]4(C)[C@H](c5ccoc5)OC(=O)[C@H]5O[C@]54[C@]2(C)C(=O)C[C@@H]13,inactive
10,CN(CCOc1ccc(NS(C)(=O)=O)cc1)CCc1ccc(NS(C)(=O)=O)cc1,inactive
11,Clc1ccccc1C(c1ccccc1)(c1ccccc1)n1ccnc1,inactive
12,CCc1cccc2c3c([nH]c12)C(CC)(CC(=O)O)OCC3 (centres undefined),inactive
13,NCCCCCC(=O)O,inactive

# Assay: qHTS assay for measurement of the activity of small molecule inhibitors on Zika virus induced Caspase-3 activity in human astrocytoma cells (AID 1224859)
# Settings: SNB-19 ZIKV-induced caspase-3/7, luminescence, 6 h; series mostly up to 45.7 µM
# In short: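 In SNB-19 cells plated at 250 cells/well and grown 16-20 h, compounds were applied 1 h before ZIKV (2 FFU/cell). Six hours later caspase-3/7 luminescence was recorded.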
row,SMILES,Potency
1,O=c1[nH]cc(F)c(=O)[nH]1,inactive
2,Clc1ccc(C(c2ccccc2Cl)C(Cl)Cl)cc1 (centres undefined),inactive
3,COc1ccc(CCN(C)CCCC(C#N)(c2ccc(OC)c(OC)c2)C(C)C)cc1OC (centres undefined),inactive
4,CN1CCN2c3ccccc3Cc3ccccc3C2C1 (centres undefined),inactive
5,CN(C)c1nc(N(C)C)nc(N(C)C)n1,inactive
6,CN(C)CCOC(c1ccccc1)c1ccccc1,inactive
7,CCOC(=O)Nc1ccc(NCc2ccc(F)cc2)nc1N,inactive
8,CN1C(C(=O)Nc2ccccn2)=C(O)c2ccccc2S1(=O)=O,inactive
9,CN1CCN(C2=Nc3cc(Cl)ccc3Nc3ccccc32)CC1,inactive
10,Cn1ccc2cc3c(cc21)CCN3C(=O)Nc1cccnc1,inactive
11,CN1CCC(=C2c3ccccc3CC(=O)c3sccc32)CC1,inactive
12,CCOC(=O)c1ncn2c1CN(C)C(=O)c1cc(F)ccc1-2,inactive
13,Cc1cc(C(C)(C)C)c(O)c(C)c1CC1=NCCN1,inactive
14,OCCN(CCO)c1nc(N2CCCCC2)c2nc(N(CCO)CCO)nc(N3CCCCC3)c2n1,inactive
15,OCCN1CCN(CCCN2c3ccccc3Sc3ccc(C(F)(F)F)cc32)CC1,inactive
16,CN1CCC(=C2c3ccccc3C=Cc3ccccc32)CC1,inactive
17,Cn1c(=O)c2[nH]cnc2n(C)c1=O,inactive
18,CC(C(=O)O)c1cccc(C(=O)c2ccccc2)c1 (centres undefined),inactive
19,COc1cc2nc(N3CCN(C(=O)c4ccco4)CC3)nc(N)c2cc1OC,inactive
20,COc1cc2nc(N3CCN(C(=O)C4COc5ccccc5O4)CC3)nc(N)c2cc1OC (centres undefined),inactive
21,Nc1nnc(-c2cccc(Cl)c2Cl)c(N)n1,inactive
22,CN1CCN(CCCN2c3ccccc3Sc3ccc(Cl)cc32)CC1,inactive
23,C[C@H]1c2cccc(O)c2C(O)=C2C(=O)[C@]3(O)C(O)=C(C(N)=O)C(=O)[C@@H](N(C)C)[C@@H]3[C@@H](O)[C@@H]21,inactive
24,NC12CC3CC(CC(C3)C1)C2,inactive
25,CN(CCOc1ccc(NS(C)(=O)=O)cc1)CCc1ccc(NS(C)(=O)=O)cc1,inactive
26,Clc1ccccc1C(c1ccccc1)(c1ccccc1)n1ccnc1,inactive
27,CCc1cccc2c3c([nH]c12)C(CC)(CC(=O)O)OCC3 (centres undefined),inactive
28,NCCCCCC(=O)O,inactive

# Assay: qHTS Screen of the MIPE 4.0 Collection Against Ewings Sarcoma (RDES) (AID 1259252); note: nearly all actives have a fitted effect of over 35% in size; note: potency is the fitted concentration of half-maximal effect
# Settings: RD-ES Ewing sarcoma viability, CellTiter-Glo, 48 h; series mostly up to 45.8 µM
# In short: (§1)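 Measured: ATP luminescence (CellTiter-Glo) 10 min after reagent addition, following 48 h drug treatment. Relative luciferase units converted to percent activity, with no-cell wells as full and DMSO wells as zero inhibition.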
row,SMILES,Potency
1,Cc1ccc(-c2cc(C(F)(F)F)nn2-c2ccc(S(N)(=O)=O)cc2)cc1,4.18 µM (active)
2,CC(C)Cc1ccc(C(C)C(=O)O)cc1 (centres undefined),inactive
3,CC12CC3CC(C)(C1)CC(N)(C3)C2,inactive
4,Nc1ccn([C@H]2CC[C@@H](CO)O2)c(=O)n1,inactive
5,Cc1cn([C@H]2C[C@H](N=[N+]=[N-])[C@@H](CO)O2)c(=O)[nH]c1=O,inactive
6,CC1(C)O[C@H]2CC(=O)OC[C@]23[C@H]2CC[C@@]4(C)[C@H](c5ccoc5)OC(=O)[C@H]5O[C@]54[C@]2(C)C(=O)C[C@@H]13,inactive

# Assay: qHTS Screen of the MIPE 4.0 Collection Against Ewings Sarcoma (TC71) (AID 1259253); note: nearly all actives have a fitted effect of over 40% in size; note: potency is the fitted concentration of half-maximal effect
# Settings: TC71 Ewing sarcoma viability, CellTiter-Glo, 48 h; series mostly up to 45.8 µM
# In short: as §1
row,SMILES,Potency
1,CN1CCN2c3ccccc3Cc3ccccc3C2C1 (centres undefined),16.6 µM (active)
2,Cc1ccc(-c2cc(C(F)(F)F)nn2-c2ccc(S(N)(=O)=O)cc2)cc1,13.2 µM (active)
3,Cn1ccc2cc3c(cc21)CCN3C(=O)Nc1cccnc1,23.5 µM (active)
4,CN1CCC(=C2c3ccccc3CC(=O)c3sccc32)CC1,13.2 µM (active)
5,CC(C)Cc1ccc(C(C)C(=O)O)cc1 (centres undefined),inactive
6,CCOC(=O)c1ncn2c1CN(C)C(=O)c1cc(F)ccc1-2,inactive
7,OCCN(CCO)c1nc(N2CCCCC2)c2nc(N(CCO)CCO)nc(N3CCCCC3)c2n1,20.9 µM (active)
8,CC12CC3CC(C)(C1)CC(N)(C3)C2,inactive
9,CN1CCC(=C2c3ccccc3C=Cc3ccccc32)CC1,16.6 µM (active)
10,Cn1c(=O)c2[nH]cnc2n(C)c1=O,inactive
11,Nc1ccn([C@H]2CC[C@@H](CO)O2)c(=O)n1,inactive
12,Cc1cn([C@H]2C[C@H](N=[N+]=[N-])[C@@H](CO)O2)c(=O)[nH]c1=O,inactive
13,COc1cc2nc(N3CCN(C(=O)C4COc5ccccc5O4)CC3)nc(N)c2cc1OC (centres undefined),16.6 µM (active)
14,NC12CC3CC(CC(C3)C1)C2,26.4 µM (active)
15,CC1(C)O[C@H]2CC(=O)OC[C@]23[C@H]2CC[C@@]4(C)[C@H](c5ccoc5)OC(=O)[C@H]5O[C@]54[C@]2(C)C(=O)C[C@@H]13,inactive
16,CN(CCOc1ccc(NS(C)(=O)=O)cc1)CCc1ccc(NS(C)(=O)=O)cc1,16.6 µM (active)
17,Clc1ccccc1C(c1ccccc1)(c1ccccc1)n1ccnc1,20.9 µM (active)
